Data: the supplement of paper PMC13380429
Unmarked numbers belong to inactive results.

Test system: Vero E6 infected with SARS-CoV-2
Experiment: inhibition of SARS-CoV-2 cytopathic effect; higher = more antiviral protection, active = above 15
Details: 48 h

Row | Compound | inhibition of SARS-CoV-2 cytopathic effect (1 nM) | inhibition of SARS-CoV-2 cytopathic effect (8.33 nM) | inhibition of SARS-CoV-2 cytopathic effect (100 nM) | inhibition of SARS-CoV-2 cytopathic effect (833.33 nM) | inhibition of SARS-CoV-2 cytopathic effect (10000 nM)
1 | Cc1cnc(Nc2ccc(N3CCN(C)CC3)cc2)nc1Nc1cccc(S(=O)(=O)NC(C)(C)C)c1 | -0.35% | -0.73% | 0.51% | -7.25% | -21.1%
2 | CN(C)CCOC(c1ccccc1)c1ccccc1 [diphenhydramine] | 0.83% | 0.08% | -0.85% | 0.48% | -0.92%
3 | CCCCCCCC/C=C\CCCCCCCC(=O)NCCO [oleoylethanolamide] | 1.05% | -0.89% | -0.87% | 0.17% | -4.33%
4 | c1ccc(Cn2c(-c3ccc(OC[C@H](C4CCNCC4)n4c(-c5ccccc5)nc5ccccc54)cc3)nc3ccccc32)cc1 [deltarasin] | -4.79% | -0.65% | -1.55% | -1.93% | -33.6%
5 | CC(NCCC(c1ccccc1)c1ccccc1)c1ccccc1 (stereo not given) [fendiline] | 0.75% | 2.18% | -0.68% | -4.72% | 11.9%
6 | CC1Sc2c(C(=O)O)c(=O)c3cc(F)c(N4CCNCC4)cc3n21 (stereo not given) [ulifloxacin] | -1.7% | -1.36% | -3.62% | 1.61% | -0.79%
7 | COc1ccc(NC(=O)c2ccc(C(=N)N(C)C)cc2)c(C(=O)Nc2ccc(Cl)cn2)c1 [betrixaban] | -1.01% | 0.96% | -0.6% | 1.17% | -3.48%
8 | Cc1ccc(C(=O)Nc2cccc(C(F)(F)F)c2)cc1Nc1nc(-c2cccnc2)nc2c1cnn2C | -0.06% | 0.17% | 3.74% | 8.31% | 28.1% (active)
9 | Cn1cc(-c2ccc(F)c(C(F)(F)F)c2)nc1C1CCN(c2ncnc3[nH]ncc23)CC1 | 0.45% | -0.64% | -1.2% | -2.86% | -3.92%
10 | CN(C)c1ccc(/C=C2\C(=O)Nc3ccccc32)cc1 | 2.81% | -0.37% | 1.44% | 2.25% | 0.95%
11 | CCC/C=C1\OC(=O)C2=C1CCC=C2 [ligustilide] | 8.3% | 9.89% | 8.75% | 5.16% | 5.79%
12 | CC[C@@H](C(N)=O)N1CCCC1=O [levetiracetam] | 0.86% | 0.42% | 0.01% | 0.56% | -0.05%
13 | CCCCCCCCCCC(CO)CCCCCCCC (stereo not given) [2-octyldodecan-1-ol] | 1.79% | -0.7% | 0.48% | 0.76% | 0.34%
14 | CC[C@]12C=CCN3CC[C@@]4(c5cc([C@@]6(C(=O)OC)C[C@@H]7C[C@@H](C(C)(F)F)CN(Cc8c6[nH]c6ccccc86)C7)c(OC)cc5N(C)[C@H]4[C@@](O)(C(=O)OC)[C@@H]1OC(C)=O)[C@@H]32 [Vinflunine Ditartrate] | 3.38% | 3.35% | 2.91% | -2.99% | -3.92%
15 | O=C(O)CCc1nc(-c2ccccc2)c(-c2ccccc2)o1 [oxaprozin] | -1.4% | -2.65% | -0.38% | -0.99% | 0.84%
